About 83,000 compounds went through this panel and 20% of them were active in at least one assay; those are over-represented in the sample as a whole.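 The test compound was applied at a single concentration to cells in 96-well plates for 48 hours, and percent growth was recorded.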 Unmarked numbers belong to inactive results. Active and inactive are the calls of the source. How the source made its calls: active means growth percent below 10; inactive means the rest.

Experimental findings from PubChem BioAssay (NCI) are described below.

What all share (assay): NCI-60 one-dose screen, 48 h (100 = growth as untreated, 0 = no growth, -100 = all killed)
What all share (conditions): 10 µM unless noted

The subject of assay [1] is HCT-15 colon.
The test system of assay [2] is HT29 colon.
Assay [3] has as its system SNB-75 CNS.
The subject of assay [4] is SNB-19 CNS.
In assay [5] the test system is PC-3 prostate.
Assay [6] relates to SK-MEL-5 melanoma.
Assay [7] deals with UACC-62 melanoma.
Assay [8] relates to LOX IMVI melanoma.
The test system of assay [9] is SK-MEL-28 melanoma.
Assay [10] relates to SK-MEL-2 melanoma.
Assay [11] relates to EKVX NSCLC.
The subject of assay [12] is SN12C renal.
The test system of assay [13] is UO-31 renal.
In assay [14] the test system is TK-10 renal.
Assay [15] relates to ACHN renal.
For assay [16], the system named is CAKI-1 renal.
In assay [17] the test system is A498 renal.
Assay [18] has as its system CCRF-CEM leukemia.
For assay [19], the system named is MOLT-4 leukemia.

In the case of `CC(=O)Nc1nc(C)c(-c2csc(Nc3ccccc3)n2)s1`, the growth in assay [1] is 16.4%; in assay [2], 28.7%; in assay [3], 38.3%; in [4], 35.8%; in assay [5], 31.8%; in [6], 9.06% (active). The growth in [7] is 21.4%; in [8], 21.4%; in [9], 38.1%; in assay [10] it was 18.8%; in [11], -0.417% (active); in assay [12] it was 24.4%. The growth was 10.9% in assay [13]; 31.4% in assay [14]; 17.2% in assay [15]; 28.6% in assay [16]; 16% in assay [17]; 27.1% in assay [18]. In addition, the growth in [19] is 16.6%.

`COc1ccc(C2CC(c3cccc(OCCCCOc4cccc(C5=NN(C(C)=O)C(c6ccc(OC)cc6)C5)c4)c3)=NN2C(C)=O)cc1` (stereo not drawn): the growth was 75% in [1]; 89.3% in [2]; 75.4% in assay [3]; 64.5% in assay [4]; 48.4% in assay [5]; 11.8% in assay [6]. Also, the growth in assay [7] was 57.1%; in [9] it was 97.2%; in assay [10], 59.7%; in assay [11], 46.3%; in assay [12] it was 79.9%; in [13], 54.7%. The growth in [14] was 78.9%; in assay [15], 67.2%; in [16], 54.1%; in [17], 75.8%; in assay [18], 63.8%; in [19], 57.4%.

As for `Brc1cc(-c2cc(-c3ccc4c(c3)OCCO4)[nH]n2)cs1`, the growth in [1] is 24.4%; in assay [2], 22.6%; in assay [3], 19.9%; in assay [4], 56.9%; in assay [6], 23.5%; in assay [7] it was 54.7%. Further, the growth in [8] is 42.3%; in assay [9], 58.6%; in [10], 62.7%; in assay [11], 62.4%; in assay [12], 65%; in [13], 54.6%. For the same molecule, the growth in assay [14] was 138%; in [15] it was 56%; in assay [16], 33.8%; in assay [17], 48.6%; in assay [18], 23.4%; in assay [19], 27.8%.

Regarding `CC[C@]12C=CCN3CC[C@@]4(c5ccc(OC)cc5N(C)[C@H]4[C@@](O)(C(=O)OC)[C@@H]1OC(=O)CCN1CCc4ccccc4C1)[C@@H]32`, the growth in [1] is 84.8%; in assay [2], 99%; in assay [3] it was 66.9%; in assay [4], 91.9%; in assay [5], 70.1%; in assay [6], 98.2%. Moreover, the growth in [7] is 99%; in assay [8] it was 88.5%; in assay [9] it was 95%; in [10] it was 108%; in assay [11] it was 88.6%; in assay [12], 99.4%. The growth in [13] is 71.6%; in assay [14], 98.8%; in assay [15], 99.3%; in [16], 80.3%; in [17], 94.5%; in [18], 82.6%. Besides, the growth in assay [19] was 80.5%.

Consider `CN1CCN(Cc2ccc(NC(=O)c3cncc(C#Cc4cnc(N)nc4)c3)cc2C(F)(F)F)CC1`, for which the growth in assay [1] is 17.2%; in [2], 14.3%; in assay [3], 41.5%; in assay [4], 57.4%; in [5] it was 35.1%; in [6], 38%. The growth in assay [7] is -0.0134% (active); in assay [8], 4.32% (active); in [9] it was 2.04% (active); in assay [10] it was -65.2% (active); in [11] it was 43.9%; in assay [12], 11.5%. The growth in assay [13] was 4.98% (active); in [14] it was 17.4%; in [15], 7.78% (active); in [16], 0.371% (active); in assay [17], -17.2% (active); in [18] it was 30.9%. Further, in [19], the growth is 21.9%.

Regarding `CC(C)NC(=O)c1cc(-c2ccc(NC(=O)Nc3ccc(F)cc3)cc2)nc2cccnc12`, the growth in assay [1] is 99.5%; in assay [2] it was 104%; in [3], 101%; in [4], 99.9%; in [5] it was 96.7%; in assay [6], 101%. Besides, the growth was 96% in assay [7]; 98% in assay [8]; 107% in assay [9]; 120% in assay [10]; 102% in [11]; 103% in assay [12]. Also, the growth is 92.8% in [13]; 110% in [14]; 103% in [15]; 95% in assay [16]; 107% in [17]; 112% in [18]. In addition, the growth in [19] is 133%.

For the molecule `O=C(/C=C/c1ccc(F)cc1)Nc1cccc2cccnc12`, the growth in assay [1] is 75.4%; in assay [2], 105%; in [3] it was 106%; in [4], 109%; in [6], 98.7%; in assay [7], 91.8%. In addition, the growth in [9] is 109%; in [10] it was 107%; in assay [11], 91.4%; in assay [12], 101%; in [13], 84.1%; in [14] it was 147%. Moreover, the growth in [15] is 105%; in assay [16], 91.4%; in assay [17], 114%; in assay [18], 105%; in assay [19], 105%.

Turning to `CC1=C(C)C(=O)C(Nc2ccc3c(c2)OCCO3)=C(Br)C1=O`, the growth in assay [1] was 98.1%; in assay [2] it was 108%; in [3], 83.7%; in assay [4], 98.5%; in [5], 86%; in assay [6], 89.1%. For the same molecule, the growth in [7] is 92.1%; in [8], 20.3%; in assay [9], 107%; in assay [10], 114%; in [11], 73.7%; in [12], 99.7%. Also, the growth in assay [13] is 95.8%; in assay [14] it was 135%; in assay [15] it was 101%; in [16] it was 102%; in assay [17] it was 103%; in [18], 13.2%. In addition, in assay [19], the growth was -7.79% (active).
